The values below come from PubChem BioAssay (EPA / NIEHS).

The AC50 is the concentration at which the activity in the assay is half-maximal.

Experiment [1] in a line: CCTE_Shafer_MEA_dev_network_spike_peak: CCTE's Neural Network Formation Assay for Mean Number of Electrodes in Network Spike, Shafer Lab (AID 2284049).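 On AC50: fitted for loss of signal meaning fewer electrodes in network spikes than DMSO.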 The gist of the method: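 Continuous 12-day exposure of rat cortical cultures, starting at plating, on MEA plates. Endpoint: electrodes participating in network-spike peaks, AUC across DIV 5–12, DMSO as negative control.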

Experiment [2] in a line: CCTE_Shafer_MEA_dev_spike_duration_mean: CCTE's Neural Network Formation Assay for Mean Spike Duration, Shafer Lab (AID 2284051).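 Further: mean network spike duration pooled as area under curve over DIV 5 to 12 recordings.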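 On AC50: potency for a decrease in mean network spike duration versus DMSO.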 The gist of the method: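 With DMSO as baseline, loss of mean network spike duration was scored from extracellular recordings of rat cortical neurons on MEA plates. Exposure spanned plating to DIV 12; the four recording days were collapsed into one AUC value.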

A short description of experiment [3]: CCTE_Shafer_MEA_dev_network_spike_duration_std: CCTE's Neural Network Formation Assay for Standard Deviation of Network Spike Duration, Shafer Lab (AID 2284052).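 Further: area under curve of spike duration SD across recording days 5 to 12; hits are decreases in network spike duration SD versus DMSO vehicle.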 The procedure, abridged: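 Developing networks of rat cortical neurons were exposed over twelve days in vitro on 48-well MEA plates. Trapezoidal AUC of recordings (DIV 5–12) was analysed for signal loss relative to DMSO vehicle.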

Experiment [4] can be described thus: CCTE_Shafer_MEA_dev_per_network_spike_spike_number_mean: CCTE's Neural Network Formation Assay for Mean Number of Spikes in a Network Spike, Shafer Lab (AID 2284053).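 On AC50: fitted as decrease in spikes per network spike relative to DMSO.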 The gist of the method:
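First, rat cortical cells (1.5 x 10^5/well) were seeded onto MEA wells; second, dosing began at plating and was refreshed on DIV 5 and 9; finally, network-spike spike counts across DIV 5–12 were summarized as AUC.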

Experiment [5] in a line: CCTE_Shafer_MEA_dev_per_network_spike_spike_percent: CCTE's Neural Network Formation Assay for Percent of Spikes in a Network Spike, Shafer Lab (AID 2284054). The procedure, abridged:
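Primary rat cortical neurons on 16-electrode MEA wells (PEI-coated, laminin at plating), exposed from day 0 with renewal at DIV 5 and 9; spikes within 0.05 s of network-spike peaks over total spikes, AUC across days 5, 7, 9, 12.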

The nature of experiment [6]: CCTE_Shafer_MEA_acute_AB: CCTE's Alamar Blue Assay for Cytotoxicity in the Neural Acute Assay, Shafer Lab (AID 2284069; active means hit-call score of the fitted dose curve at least 0.9, where 1 is the maximum;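 further: active compounds lower the viability signal compared with DMSO wells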). The procedure, abridged: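 Cytotoxicity endpoint for acute MEA exposures of primary rat cortical neurons on day 13 or 15. Resazurin reduction is read fluorescently at 544/590 nm, with DMSO as the negative-control baseline.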
The nature of experiment [7]: CCTE_Shafer_MEA_dev_AB: CCTE's Alamar Blue Assay for Cytotoxicity in the Neural Network Formation Assay, Shafer Lab (AID 2284083; active means hit-call score of the fitted dose curve at least 0.9, where 1 is the maximum;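 further: resazurin reduction fluorescence as viability of cultured neurons; twelve days of exposure from plating with re-dosing on DIV 5 and 9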). The gist of the method: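 Cytotoxicity companion to the developmental MEA: primary rat cortical neurons, 12-day exposure starting day 0, compound refreshed DIV 5 and 9; resazurin fluorescence, fitted against DMSO vehicle.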
A general note: Resazurin is reduced to fluorescent resorufin, in cell work by metabolically active cells.

Experiment [8] can be described thus: CCTE_Shafer_MEA_dev_mutual_information_norm: CCTE's Neural Network Formation Assay for Mutual Information Normalization, Shafer Lab (AID 2284091).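 On AC50: mutual information between electrodes summarised as area under curve across four recording days; potency is for a decrease in mutual information relative to DMSO.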 The procedure, abridged:
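Rat cortical cultures, 48-well MEA, continuous exposure DIV 0–12 with full media/compound change DIV 5 and 9. Readout: inter-electrode mutual information, AxIS adaptive spike detection; AUC across DIV 5/7/9/12 recordings; DMSO baseline, negative fitting direction.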

The nature of experiment [9]: CCTE_Shafer_MEA_dev_correlation_coefficient_mean: CCTE's Neural Network Formation Assay for Mean Correlation Coefficient, Shafer Lab (AID 2284093).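 On AC50: well mean pairwise spike train correlation integrated as AUC over recording days 5 to 12; potency fitted for loss of correlation relative to DMSO vehicle wells.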 The procedure, abridged:
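Extracellular firing from rat cortical networks on 48-well MEAs, DMSO-referenced, negative fitting direction. Compound present from plating to DIV12; mean pairwise correlation per well integrated over DIV5–12 recordings by trapezoidal AUC.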

The nature of experiment [10]: UKN2_HCS_IMR90_neural_migration: University of Konstanz (UKN) Leist Lab Neural Crest Cell Migration Assay in human induced IMR90 Pluripotent Stem Cells (UKN2) (AID 2284204). Conditions: actives raise or lower the signal. The gist of the method:
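iPSC-derived IMR90 neural crest cells on PLO/laminin/fibronectin were seeded around silicone stoppers; after stopper removal, migration in N2-S medium with EGF and FGF ran 24 h before 24 h chemical exposure. Calcein-AM/Hoechst high-content imaging; bidirectional fit versus DMSO.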

The nature of experiment [11]: IUF_NPC1b_proliferation_BrdU_72hr: Leibniz Research Institute for Environmental Medicine (IUF) 72-hour Neural Progenitor Cell Bromodeoxyuridine (BrdU) Proliferation Assay (NPC1b) (AID 2284207). The procedure, abridged: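 hNPC spheres (primary, GW 16-19 fetal cortex), single sphere/well, EGF+FGF medium; 72 h compound, no renewal; BrdU pulse last 16 h; luminescent ELISA; activity vs DMSO baseline; growth-factor withdrawal as positive control.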

The nature of experiment [12]: IUF_NPC1a_proliferation_area_72hr: Leibniz Research Institute for Environmental Medicine (IUF) 72-hour Neural Progenitor Cell Proliferation Area Assay (NPC1a) (AID 2284208). The procedure, abridged:
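Proliferation read as increase in sphere area by phase-contrast imaging over 72 h continuous compound exposure (no renewal) of hNPC spheres grown with EGF/FGF at 37C, 5% CO2. Growth-factor withdrawal served as positive control; DMSO as baseline.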

Experiment [13] is described as follows: IUF_NPC1_viability_72hr: Viability Assessment at 72 hours in the Leibniz Research Institute for Environmental Medicine (IUF) Neural Progenitor Cell Proliferation Assay (NPC1) (AID 2284209). The procedure, abridged: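 Single spheres (0.25-0.35 mm) of human fetal cortex-derived neural progenitor cells were grown in proliferation medium with EGF and FGF at 37C and 5% CO2. They were exposed for 72 h without renewal, and viability was read by alamar blue resorufin fluorescence.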

The nature of experiment [14]: CCTE_Mundy_HCI_Cortical_Synap_Neur_Matur_NeuriteSpotCountPerNeuriteLength: CCTE's Synaptogenesis and Neurite Maturation Assay in rat cortical cells for Neurite Spot Count per Neurite Length, Mundy Lab (AID 2284210). The gist of the method: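 Rat primary cortical cultures, glia arrested with AraC at DIV 5, were dosed with media change at DIV 7 and fixed at DIV 12. Synaptophysin puncta per MAP2-labelled neurite length were quantified by high-content imaging versus DMSO.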

Experiment [15] in a line: CCTE_Shafer_MEA_dev_LDH: CCTE's Lactate Dehydrogenase Assay for Cytotoxicity in the Neural Network Formation Assay, Shafer Lab (AID 2284068; active means hit-call score of the fitted dose curve at least 0.9, where 1 is the maximum;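 further: exposure for twelve days from plating with re-dosing on DIV 5 and 9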). The gist of the method: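 Developing rat cortical networks on MEA plates are exposed to compound for 12 days from plating. LDH activity is measured spectrophotometrically, with DMSO as baseline.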
The subject of experiment [16] is DIO2 (gene 1734). Nature of the experiment: CCTE_GLTED_hDIO2: CCTE's human Deiodinase 2 (DIO2) Inhibition Assay, Great Lakes Toxicology and Ecology Division (GLTED) Lab (AID 2284050; active means hit-call score of the fitted dose curve at least 0.9, where 1 is the maximum). The gist of the method: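 Cell-free human DIO2 incubated 3 h with chemical; liberated iodide quantified by Sandell-Kolthoff absorbance. Triplicate plates; loss of signal fitted vs DMSO.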

In experiment [17] the test system is DIO3 (gene 1735). Nature of the experiment: CCTE_GLTED_hDIO3: CCTE's human Deiodinase 3 (DIO3) Inhibition Assay, Great Lakes Toxicology and Ecology Division (GLTED) Lab (AID 2284055; active means hit-call score of the fitted dose curve at least 0.9, where 1 is the maximum;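 on AC50: potency is for inhibition seen as loss of released iodide signal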). The gist of the method:
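Human DIO3 from an adenovirus expression system is incubated 3 h with test chemical. Released iodide is quantified by Sandell-Kolthoff absorbance, in triplicate plates. Loss of signal is fitted relative to DMSO.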

Molecules are shown by their SMILES. Where “and” joins values, the source holds several entries; their conditions need not be identical. Identical values can stand only once. Results filed as inconclusive are left out. Calls of active or inactive are those of the source. How the source made its calls, unless noted: active means hit-call score of the fitted dose curve at least 0.9, where 1 is the maximum; inactive means score below 0.9.

`CCCCOC(=O)c1ccccc1C(=O)OCc1ccccc1`: the AC50 in experiment [1] was 15.2 µM (active); in experiment [2] it was 13.6 µM (active); in [11], 82 µM (active). For the same molecule, the result in [3], in experiment [4], in experiment [5], in experiment [6], in experiment [7] and in experiment [8] was inactive. Besides, the call in experiment [9], in experiment [10], in [12], in experiment [13] and in experiment [14] was inactive.

As to `CCCCCOC(=O)c1ccccc1C(=O)OCCCCC`, the call in experiment [6] was inactive.

As to `Nc1cc(Cl)cc(C(=O)O)c1Cl`, the outcome in experiment [1], in [2], in [3], in [4], in experiment [5] and in [15] was inactive. For the same molecule, the result in experiment [8], in experiment [9] and in experiment [14] was inactive.

For `Clc1ccc(C(c2ccc(Cl)cc2)C(Cl)(Cl)Cl)cc1`, the AC50 was 3.55 µM (active) and 6.68 µM (active) in experiment [1]; 2.62 µM (active) and 8.54 µM (active) in experiment [2]; 1.98 µM (active) and 8.91 µM (active) in experiment [3]; 6.95 µM (active) and 5.75 µM (active) in [4]; 3.02 µM (active) and 4.15 µM (active) in [5]; 4.07 µM (active) and 6.5 µM (active) in [15]. Also, the AC50 in experiment [7] was 3.88 µM (active) and 8.94 µM (active); in experiment [8], 971 nM (active) and 2.52 µM (active); in experiment [9], 3 µM (active) and 4.07 µM (active). For the same molecule, the call in experiment [6] was inactive.

As for `CCN(CC)CCO`, the call in [6] was inactive.

As for `C[C@]12C=CC3=C4CCC(=O)C=C4CC[C@H]3[C@@H]1CC[C@@H]2O`, the figures for the half-maximal activity concentration (AC50) in experiment [16] and in [17] were 100 µM (active) and 23.5 µM (active), respectively.

For `ClCCOCCCl`, the molecule was classed as inactive in experiment [16], in experiment [17] and in experiment [6].

For the molecule `CC(C)(C)C(O)(CCc1ccc(Cl)cc1)Cn1cncn1` (centres undefined), the AC50 is 15 µM (active) in experiment [1]; 15 µM (active) in experiment [2]; 15 µM (active) in experiment [4]; 2.24 µM (active) in experiment [8]; 15 µM (active) in experiment [9]; 0.439 µM (active) in experiment [13]. Besides, the molecule was classed as inactive in experiment [3], in experiment [5], in experiment [15], in [6], in [7] and in [11]. The molecule was called inactive in experiment [12] and in experiment [14].

On to `CC(C)COC(=O)c1ccccc1C(=O)OCC(C)C`, for which the AC50 in experiment [1] is 15.9 µM (active); in experiment [2], 13.7 µM (active); in experiment [4], 13.6 µM (active); in experiment [5], 23.1 µM (active); in experiment [15], 23.6 µM (active); in experiment [7] it was 24.8 µM (active). Also, the AC50 is 22.2 µM (active) in [8], 13.9 µM (active) in [9] and 87.9 µM (active) in experiment [14]. Besides, the molecule was classed as inactive in experiment [3], in experiment [6], in [10], in experiment [11], in [12] and in experiment [13].
